Results reported in PubChem BioAssay (Tox21).
Inconclusive results are not listed. Activity calls are given as the source filed them. Unless noted, calls come from the whole dose curve; as a rule, active = well fitted curve in the direction sought with a large enough effect in the repeat runs; inconclusive = weak or mixed curves; inactive = no such curve, though single readings can be large; an effect the other way counts as inactive or inconclusive.

Experiments:
[1] = qHTS assay for small molecule agonists of the p53 signaling pathway (AID 651631; calls by dose curve; note: nearly all actives have a fitted effect of over 15% in size)
Summary of the method: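 Fluorescence intensity from cleaved LiveBLAzer B/G substrate (2 h, room temperature) served as the signal. Beforehand, HCT-116 reporter cells bearing p53 response elements were treated 16 h at 37 °C with DMSO-dissolved compounds.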

[2] = qHTS assay for small molecules that induce genotoxicity in human embryonic kidney cells expressing luciferase-tagged ATAD5 (AID 651632); note: nearly all actives have a fitted effect of over 15% in size
Summary of the method: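 A rise in luciferase signal from ATAD5-tagged HEK293T cells marks genetic stress. Cells were exposed to compounds for 16 hr at 37C, 5% CO2, then luciferase was quantified after a 30 min room-temperature incubation with Amplite.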

[3] = qHTS assay for small molecule agonists of the p53 signaling pathway - cell viability (AID 651633; calls by dose curve;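 note: p53RE-bla HCT reporter cells with a stable beta-lactamase p53 reporter; series mostly up to about 83 µM; nearly all actives have a fitted effect of over 30% in size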)
Summary of the method: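 Viability counter-read: CellTiter-Glo luminescence (30 min, room temperature) in the same p53RE-bla plates. These plates had been exposed to compounds for 16 h at 37 C.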

[4] = qHTS assay for small molecules that induce genotoxicity in human embryonic kidney cells expressing luciferase-tagged ATAD5 - cell viability (AID 651634; calls by dose curve; note: nearly all actives have a fitted effect of over 25% in size)
Summary of the method: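 Cytotoxicity counter-readout: after 15.5 hr compound treatment at 37C, live-cell protease activity in ATAD5-luciferase HEK293T cells measured by CellTiter-Fluor fluorescence, 30 min development at 37C.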

[5] = qHTS assay for small molecule disruptors of the mitochondrial membrane potential - cell viability (AID 720634; calls by dose curve;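 note: human HepG2 liver cancer cells; series mostly up to about 83 µM; nearly all actives have a fitted effect of over 20% in size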)
Summary of the method: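 Cytotoxicity was quantified from ATP content by CellTiter-Glo luminescence in the same wells as the MMP dye read-out. HepG2 (2,000 cells/well) were plated overnight and exposed to compounds for 1 hr at 37 C.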

[6] = qHTS assay for small molecule disruptors of the mitochondrial membrane potential (AID 720635)
Summary of the method: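 Mitochondrial membrane potential tracked with Mito-MPS dye, red aggregates (ex 540/em 590 nm) against green monomers (ex 490/em 535 nm). Compound treatment 1 hr at 37C, dye 30 min in HepG2.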

[7] = qHTS assay to test for compound auto fluorescence at 590 nm (red) in HepG2 cells (AID 720674)
Summary of the method: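 1 hr compound incubation on HepG2 cells, 37 C, 5% CO2; plate read ex 540 nm / em 590 nm; intensities reported as Rose Bengal sodium equivalents.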

[8] = qHTS assay to test for compound auto fluorescence at 535 nm (green) in HepG2 cells (AID 720675)
[9] = qHTS assay to test for compound auto fluorescence at 460 nm (blue) in HEK293 cells (AID 720678)
Summary of the method: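 HEK293 cells (2,000/well, medium with 10% dialyzed FBS) attached 4-5 hr, then exposed to compound overnight at 37C, 5% CO2. Blue fluorescence read at 405/460 nm, with triamterene as reference fluorophore.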

[10] = qHTS assay to test for compound auto fluorescence at 590 nm (red) in HEK293 cells (AID 720679)
Summary of the method: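 HEK293 cells (2,000/well, 10% dialyzed FBS) attached 4-5 hr, then dosed with compound or DMSO and incubated overnight at 37C, 5% CO2. Red fluorescence read at 540/590 nm, Rose Bengal sodium as reference fluorophore.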

[11] = qHTS assay to test for compound auto fluorescence at 535 nm (green) in HEK293 cells (AID 720680)
[12] = qHTS assay to test for compound auto fluorescence at 460 nm (blue) in HEK293 cell free culture (AID 720681)
Summary of the method: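 Blue fluorescence (Ex 405/Em 460 nm, triamterene-equivalent) was read immediately after pin transfer of compound or DMSO into medium (DMEM, 10% FBS) without cells.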

[13] = qHTS assay to test for compound auto fluorescence at 535 nm (green) in HEK293 cell free culture (AID 720682)
Summary of the method: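 Intrinsic compound fluorescence is measured in culture medium containing 10% FBS, with excitation at 485 nm and detection at 535 nm, referenced to fluorescein.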

[14] = qHTS assay to test for compound auto fluorescence at 590 nm (red) in HEK293 cell free culture (AID 720683)
Summary of the method: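 Red-channel autofluorescence of compounds in culture medium (DMEM, 10% FBS), no cells, measured at 540/590 nm. Rose Bengal sodium is the reference fluorophore for equivalence.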

[15] = qHTS assay to test for compound auto fluorescence at 590 nm (red) in HepG2 cell free culture (AID 720684)
Summary of the method: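 Cell-free; medium MEM + 10% FBS; compound or DMSO added by pintool; read Ex 540/Em 590 nm; Rose Bengal sodium as red reference fluorophore.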

[16] = qHTS assay to test for compound auto fluorescence at 460 nm (blue) in HepG2 cell free culture (AID 720685)
Summary of the method: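 Cell-free plates of MEM plus 10% FBS received 23 nL compound or DMSO vehicle; blue-channel (405/460 nm) intensity scored against triamterene as reference fluorophore.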

[17] = qHTS assay to test for compound auto fluorescence at 535 nm (green) in HepG2 cell free culture (AID 720686)
[18] = qHTS assay to test for compound auto fluorescence at 460 nm (blue) in HepG2 cells (AID 720687)
Summary of the method: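 Blue-channel autofluorescence (Ex/Em 405/460 nm, triamterene-equivalent) was measured after 1 hr compound exposure at 37 C, 5% CO2. Cells were HepG2, plated overnight at 37 C in MEM plus 10% FBS.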

[19] = target: Glucocorticoid receptor (Homo sapiens) (UniProt P04150); assay: qHTS assay to identify small molecule agonists of the glucocorticoid receptor (GR) signaling pathway (AID 720691; active = well fitted activation curve with a large enough effect in the signal ratio in the repeat runs, not every such curve was filed as active; the % refers to the signal ratio)
Glucocorticoid receptor (Homo sapiens), sequence (P04150 whole entry, looked up): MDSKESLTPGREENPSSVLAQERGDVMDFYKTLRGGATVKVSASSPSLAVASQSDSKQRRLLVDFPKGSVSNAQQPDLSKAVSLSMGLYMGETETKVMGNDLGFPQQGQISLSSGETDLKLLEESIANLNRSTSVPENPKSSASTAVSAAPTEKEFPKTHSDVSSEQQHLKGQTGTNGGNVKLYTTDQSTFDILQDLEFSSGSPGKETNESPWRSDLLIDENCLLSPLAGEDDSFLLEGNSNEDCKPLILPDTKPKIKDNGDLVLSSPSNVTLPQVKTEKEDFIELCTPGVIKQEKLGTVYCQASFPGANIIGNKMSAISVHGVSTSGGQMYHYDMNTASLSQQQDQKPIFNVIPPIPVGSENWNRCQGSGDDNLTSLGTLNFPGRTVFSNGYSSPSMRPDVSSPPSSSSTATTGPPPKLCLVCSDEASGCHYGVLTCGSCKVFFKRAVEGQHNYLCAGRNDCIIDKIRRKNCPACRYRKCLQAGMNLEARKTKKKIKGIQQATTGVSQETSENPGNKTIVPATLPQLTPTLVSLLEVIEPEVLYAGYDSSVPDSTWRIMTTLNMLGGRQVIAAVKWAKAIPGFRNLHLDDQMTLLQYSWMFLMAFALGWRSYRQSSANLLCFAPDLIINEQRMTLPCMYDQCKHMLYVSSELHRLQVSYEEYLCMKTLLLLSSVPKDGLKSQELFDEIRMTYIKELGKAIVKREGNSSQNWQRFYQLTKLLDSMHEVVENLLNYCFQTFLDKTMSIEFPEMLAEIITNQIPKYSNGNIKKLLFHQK
Summary of the method: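 Agonist-mode qHTS in HeLa cells stably expressing a glucocorticoid-response-element beta-lactamase reporter. Fluorescence intensity read with FRET substrate (2 h, room temperature) after 18 h compound treatment at 37 C.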

[20] = target: Glucocorticoid receptor (Homo sapiens) (UniProt P04150); assay: qHTS assay to identify small molecule antagonists of the glucocorticoid receptor (GR) signaling pathway (AID 720692; active = well fitted inhibition curve with a large enough effect in the signal ratio in the repeat runs, not every such curve was filed as active; the % refers to the signal ratio)
Summary of the method: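 Inhibition of dexamethasone-driven (5 nM final) beta-lactamase expression was measured in GRE-reporter HeLa cells over 18 h at 37C. Fluorescence was read after 2 h with the B/G FRET substrate at room temperature.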

Measured: Potency

C=CC(=O)NC(C)C
inactive: [1] | [2] | [3] | [4] | [5] | [6] | [7] | [8] | [9] | [10] | [11] | [12] | [13] | [14] | [15] | [16] | [17] | [18] | [19] | [20]

CC(C)C(O)C(C)(C)CO (centres undefined)
inactive: [1] | [2] | [3] | [4] | [5] | [6] | [7] | [8] | [9] | [10] | [11] | [12] | [13] | [14] | [15] | [16] | [17] | [18] | [19] | [20]

Nc1ccc(S(=O)(=O)NCc2ccccc2)cc1
inactive: [1] | [2] | [3] | [4] | [5] | [6] | [7] | [8] | [9] | [10] | [11] | [12] | [13] | [14] | [15] | [16] | [17] | [18] | [19] | [20]

CC1=C2[C@@H]([C@H](C)CC[C@H]2/C=C(\C)C(=O)O)[C@H](O)C1
inactive: [1] | [2] | [3] | [4] | [5] | [6] | [7] | [8] | [9] | [10] | [11] | [12] | [13] | [14] | [15] | [16] | [17] | [18] | [19] | [20]

CC(C)N=C=NC(C)C
inactive: [1] | [2] | [3] | [4] | [5] | [6] | [7] | [8] | [9] | [10] | [11] | [12] | [13] | [14] | [15] | [16] | [17] | [18] | [19] | [20]

Nc1ccn([C@H]2CS[C@@H](CO)O2)c(=O)n1
inactive: [1] | [2] | [3] | [4] | [5] | [6] | [7] | [8] | [9] | [10] | [12] | [13] | [14] | [15] | [16] | [17] | [18] | [19] | [20]

CC1CCCC(=O)C1=O (centres undefined)
inactive: [1] | [2] | [3] | [4] | [5] | [6] | [7] | [8] | [9] | [10] | [11] | [12] | [13] | [14] | [15] | [16] | [17] | [18] | [19] | [20]
